# BoNT-F LC inh = BoNT F light chain protease inhibition. inhibition, % at 10 µM. 360,000 tested, 0.22% active. Multiplex microsphere protease cleavage assay, flow cytometry. AID 588497; in the data active = inhibition above about 35%, passing the limit was not always enough; inconclusive = no clear call, values can overlap the other calls; note: plate controls were buffer without enzyme for full effect and enzyme alone for no effect
# BoNT-A LC inh2 = BoNT A light chain protease inhibition. multiplex microsphere protease substrate cleavage, flow cytometry. inhibition, % at 10 µM. 360,000 tested, 0.17% active. AID 588499; note: plate controls were buffer without enzyme for full effect and enzyme alone for no effect
# Anthrax LF prot = inhibitors of Bacillus anthracis lethal factor protease; multiplex microsphere protease cleavage assay, LF; 360,000 tested, 0.12% active; AID 588501; inhibition, % at 10 µM; note: plate controls were buffer without enzyme for full effect and enzyme alone for no effect
# Bead autofluor = flagged as autofluorescent in microsphere protease counterscreen. 360,000 tested, 3.1% active. AID 624483. compound autofluorescence counterscreen, microsphere flow cytometry; hits give high values. fluorescence intensity (no concentration beside the values); in the data active = fluorescence intensity above about 16000; inconclusive = no clear call, values can overlap the other calls
# VHR inh abs = DUSP3 (human) phosphatase inhibition | 290,000 tested, 0.52% active | recombinant VHR phosphatase, pNPP absorbance | inhibition, % at 13.3 µM; in the data active = inhibition above about 50%
# MazEF act = activators of E. coli MazEF toxin-antitoxin RNase; activation, % at 20 µM; 350,000 tested, 0.32% active; P0AE70; FAM/BHQ RNA-DNA oligo cleavage fluorescence, 5 h; in the data active = activation above about 50%
# * hit, by the source's call; u = inconclusive; x = not tested or not shown. The list is not random: actives were taken first. Their share in the collection is about 4.1%. Cut-off read from the data, not from the text of the source, unless noted: active = inhibition above about 30%; inconclusive = no clear call, values can overlap the other calls; inactive = below that.
SMILES,BoNT-F LC inh,BoNT-A LC inh2,Anthrax LF prot,Bead autofluor,VHR inh abs,MazEF act
O=C(CCSc1nc(-c2ccco2)cc(C(F)(F)F)n1)N1CCN(c2ccccc2)CC1,-6.1,-0.7,-5.6,3320,13.3,-3.2
CC(C)(C)NC(=O)CSc1nnc(-c2ccco2)n1Cc1ccco1,-1.4,-1.1,-4.0,16522*,6.7,0.3
O=C(c1n[nH]c2ccccc12)N1CCN(S(=O)(=O)c2ccccc2)CC1,x,x,x,x,x,5.6
O=S1(=O)CC(N2CCCCC2)CN1Cc1cn(Cc2cccc(C(F)(F)F)c2)nn1 (stereo not drawn),0.7,-1.6,-1.8,6347,x,x
Cc1cc(C)n(CCCNC(=O)c2ccc(S(=O)(=O)NCc3ccco3)cc2)n1,-0.4,u,-1.6,21580*,5.6,-7.1
COc1cccc(N2C(=O)[C@H]3C(C(=O)c4cnccn4)=NN[C@H]3C2=O)c1,13.9,0.4,3.5,5301,11.2,-61.1
CCCOc1ccc(C(=O)NC(=S)Nc2nc(C)c(C(=O)N(C)C)s2)cc1,15.1,11.0,-21.1,18538*,18.6,-3.2
CCn1cc(C(=O)NCCc2ccc(OC)c(OC)c2)c(=O)c2cc(S(=O)(=O)N3CCOCC3)ccc21,-3.0,-0.2,0.3,5783,-7.0,0.7
COc1cccc2c(C)nc(Nc3nc(CSc4nnc(C)s4)cc(=O)[nH]3)nc12,3.7,1.1,-4.1,3194,-1.3,62.2*
Cn1c(=O)oc2cc(S(=O)(=O)Nc3ccc4c(c3)OCCO4)ccc21,-7.7,u,-0.2,21945*,24.9,-1.3
CCOC(=O)c1cc(-c2ccc(N)cc2)sc1N,2.0,10.2,-3.2,18171*,13.4,20.2
C=CCn1c(SCC(=O)Nc2cc(NC(C)=O)ccc2OC)nnc1-c1ccccn1,1.0,u,0.5,19382*,28.7,0.9
O=C(COC(=O)[C@H](Cc1ccccc1)NS(=O)(=O)c1ccccc1F)NC1CCCCC1,12.5,6.8,-22.4,18375*,-0.5,-4.4
CC(C)(C)c1ccc(C(=O)CCC(=O)OCC(=O)NCCc2ccc(S(N)(=O)=O)cc2)cc1,-3.3,0.5,-0.4,3793,x,-1.5
CCC(=O)Nc1cc(C(=O)OCC(=O)c2ccccc2Cl)ccc1C,-4.1,-1.4,-1.5,20188*,7.3,3.5
COc1ccc(C(=O)c2ccc(Cl)cc2)c(OC)c1OC,-5.2,-0.7,2.9,3750,x,-5.8
COc1cc(OC)cc(C(=O)Nc2ccccc2S(=O)(=O)N2CCCC2OC(C)=O)c1 (stereo not drawn),2.9,-3.8,13.4,3942,5.9,-2.1
O=C(c1ccccc1)n1ccn(-c2ccccc2)c1=S,1.3,u,0.8,19357*,22.5,-1.9
C=CCn1c(=O)c2c(nc3n2CCN3c2cccc(Cl)c2C)n(C)c1=O,-2.4,-0.2,-2.7,16780*,25.0,0.4
O=C1C(=O)N(CC(=O)N2CCCC2)c2ccccc21,-1.0,0.6,-4.2,4194,16.5,8.1
O=C(C[C@H]1C(=O)N(c2ccccc2)C[C@@H]1Cc1ccccc1)Nc1ccccc1,-0.1,0.3,-7.3,3536,x,3.6
O=C(CCS(=O)(=O)Cc1ccccc1)Nc1ncc([N+](=O)[O-])s1,-2.4,0.2,-5.1,5449,14.2,0.9
Cc1cccc(C)c1OCc1cc(C(=O)N2CCN(Cc3nccn3C)CC2)no1,5.3,-0.8,-2.6,5505,57.9*,3.2
COc1cc(OC)c(CNC2CCCCCC2)cc1Br,3.4,-0.7,-5.2,3245,6.2,8.8
O=C(NC1CCSC1=O)c1ccc(Cl)cc1 (stereo not drawn),-1.3,-0.1,-4.4,10476,51.6*,-2.9
NS(=O)(=O)c1ccc(CNC(=O)c2ccccc2SCC(=O)N2CCCC2)cc1,-4.2,0.5,u,u,x,-5.2
CCCCOc1ncnc2c1[nH]c1ccc(OC)cc12,x,x,x,x,31.1,-0.4
O=C(NCCCNC(=O)c1ccc(F)cc1)c1ccc(F)cc1,57.0*,1.0,-5.5,4063,-7.4,9.7
O=C(O)CCCCCNC(=O)CSc1nnc(-c2ccco2)n1-c1ccccc1,-0.8,-0.2,-10.6,3550,25.9,9.5
